Unmarked numbers belong to inactive results. Where a call stands in place of a potency, no number is given. For some assays here: Potency and affinity values are given separately. The source made the active and inactive calls. Unless noted, the rule behind the calls is not given here.
Experiments:
[1] = antimalarial activity against Dd2 strain (AID 2302;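 active = growth inhibition above 50% at the single 2 µM test dose, taken to imply half-maximal potency below 2 µM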); conditions: P. falciparum Dd2 in RBCs, LDH growth readout, 72 h; at 2 µM; stronger effect = higher value
[2] = HepG2 cytotoxicity, primary screen, cytotoxicity control for P. falciparum antimalarial project, cell-based, ATP luminescence (AID 2303;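 active = inhibition above 50%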); conditions: HepG2 viability, 24-48 h, at 10 µM, stronger effect = higher value
[3] = molecular target: L-lactate dehydrogenase (Plasmodium falciparum (isolate CDC / Honduras)) (UniProt Q27743); assay: PfLDH activity inhibition – cell lysate, 3D7 strain, counter-screen for P. falciparum growth inhibition project (AID 2304); conditions: P. falciparum 3D7 crude extract, LDH APAD/NBT absorbance; at 2 µM; stronger effect = higher value
Chain of L-lactate dehydrogenase (Plasmodium falciparum (isolate CDC / Honduras)) (Q27743 whole entry, looked up): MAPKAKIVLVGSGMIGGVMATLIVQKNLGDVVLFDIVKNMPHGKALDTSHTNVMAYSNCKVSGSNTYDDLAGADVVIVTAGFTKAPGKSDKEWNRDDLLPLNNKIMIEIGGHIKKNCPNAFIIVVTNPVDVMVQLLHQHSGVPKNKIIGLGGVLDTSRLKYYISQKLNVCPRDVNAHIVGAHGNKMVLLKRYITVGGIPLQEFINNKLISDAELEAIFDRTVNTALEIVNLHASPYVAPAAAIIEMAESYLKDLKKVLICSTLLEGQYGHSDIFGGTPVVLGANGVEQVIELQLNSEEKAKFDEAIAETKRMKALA

[4] = inhibition of 3D7 malaria parasite growth – strain 3D7 (AID 2306); conditions: P. falciparum 3D7 erythrocytic growth, LDH absorbance, 72 h; at 2 µM; stronger effect = higher value
[5] = molecular target: Calcium-dependent protein kinase 1 (Plasmodium falciparum (isolate 3D7)) (UniProt P62344); assay: PfCDPK1 kinase inhibitors, biochemical, TCAMS library (AID 1159585; cut-off not given, nearly all actives have IC50 up to about 0.98 µM;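 note: inhibitors leave more ATP so luminescence rises with inhibition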); conditions: recombinant PfCDPK1, Kinase-Glo ATP depletion luminescence
Chain of Calcium-dependent protein kinase 1 (Plasmodium falciparum (isolate 3D7)) (P62344 whole entry, looked up): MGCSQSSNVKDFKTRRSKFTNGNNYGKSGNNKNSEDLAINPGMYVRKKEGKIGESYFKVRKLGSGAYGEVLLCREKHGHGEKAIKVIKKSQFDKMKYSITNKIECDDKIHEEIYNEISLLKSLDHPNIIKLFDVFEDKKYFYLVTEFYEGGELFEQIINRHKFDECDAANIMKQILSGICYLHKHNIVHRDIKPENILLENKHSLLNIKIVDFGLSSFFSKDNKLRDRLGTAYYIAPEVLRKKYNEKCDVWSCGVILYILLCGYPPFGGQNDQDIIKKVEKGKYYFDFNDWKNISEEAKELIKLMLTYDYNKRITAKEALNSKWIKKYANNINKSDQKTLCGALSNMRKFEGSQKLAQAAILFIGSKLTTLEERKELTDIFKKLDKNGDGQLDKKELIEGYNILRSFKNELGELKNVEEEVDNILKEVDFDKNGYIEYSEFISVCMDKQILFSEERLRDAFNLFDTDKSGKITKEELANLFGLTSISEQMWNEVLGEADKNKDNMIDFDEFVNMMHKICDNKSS

[6] = molecular target: Plasmodium falciparum protein kinase 6 (PK6, PF3D7_1337100) (UniProt Q8IDW1); assay: PfPK6 kinase inhibitors, biochemical, TCAMS library (AID 1159586); conditions: recombinant PfPK6, Kinase-Glo ATP depletion luminescence
Chain of Plasmodium falciparum protein kinase 6 (PK6, PF3D7_1337100) (Q8IDW1 1-305): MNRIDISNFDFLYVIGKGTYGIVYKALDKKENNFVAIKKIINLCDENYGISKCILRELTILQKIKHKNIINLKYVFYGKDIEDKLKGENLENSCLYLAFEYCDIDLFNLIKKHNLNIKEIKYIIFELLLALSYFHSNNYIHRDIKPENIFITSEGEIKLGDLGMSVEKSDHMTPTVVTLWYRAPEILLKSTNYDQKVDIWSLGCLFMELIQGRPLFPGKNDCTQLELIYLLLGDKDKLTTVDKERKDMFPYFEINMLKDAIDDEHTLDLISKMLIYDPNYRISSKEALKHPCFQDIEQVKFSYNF

[7] = molecular target: Protein kinase 7 (PK7), Plasmodium falciparum 3D7 (PF3D7_0213400) (UniProt Q7YTF7); assay: inhibition of Plasmodium PK7 catalytic activity – biochemical, TCAMS antimalarial set, Kinase-Glo luminescence (AID 1159587); conditions: recombinant PfPK7, Kinase-Glo ATP depletion luminescence
Chain of Protein kinase 7 (PK7), Plasmodium falciparum 3D7 (PF3D7_0213400) (Q7YTF7 1-343): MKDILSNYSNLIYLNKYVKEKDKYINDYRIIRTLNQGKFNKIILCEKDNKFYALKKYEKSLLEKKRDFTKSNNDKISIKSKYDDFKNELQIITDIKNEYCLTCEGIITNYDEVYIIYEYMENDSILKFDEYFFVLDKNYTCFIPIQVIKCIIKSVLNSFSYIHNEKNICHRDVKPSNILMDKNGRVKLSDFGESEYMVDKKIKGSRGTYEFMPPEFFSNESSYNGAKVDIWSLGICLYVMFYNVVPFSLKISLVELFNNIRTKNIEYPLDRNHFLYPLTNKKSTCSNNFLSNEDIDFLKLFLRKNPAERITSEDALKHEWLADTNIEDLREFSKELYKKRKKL

[8] = molecular target: Calcium-dependent protein kinase 4 (Plasmodium falciparum (isolate 3D7)) (UniProt Q8IBS5); assay: PfCDPK4 kinase inhibitors, biochemical, TCAMS library (AID 1159588; cut-off not given, nearly all actives have IC50 up to about 0.91 µM); conditions: recombinant PfCDPK4, Kinase-Glo ATP depletion luminescence
Chain of Calcium-dependent protein kinase 4 (Plasmodium falciparum (isolate 3D7)) (Q8IBS5 whole entry, looked up): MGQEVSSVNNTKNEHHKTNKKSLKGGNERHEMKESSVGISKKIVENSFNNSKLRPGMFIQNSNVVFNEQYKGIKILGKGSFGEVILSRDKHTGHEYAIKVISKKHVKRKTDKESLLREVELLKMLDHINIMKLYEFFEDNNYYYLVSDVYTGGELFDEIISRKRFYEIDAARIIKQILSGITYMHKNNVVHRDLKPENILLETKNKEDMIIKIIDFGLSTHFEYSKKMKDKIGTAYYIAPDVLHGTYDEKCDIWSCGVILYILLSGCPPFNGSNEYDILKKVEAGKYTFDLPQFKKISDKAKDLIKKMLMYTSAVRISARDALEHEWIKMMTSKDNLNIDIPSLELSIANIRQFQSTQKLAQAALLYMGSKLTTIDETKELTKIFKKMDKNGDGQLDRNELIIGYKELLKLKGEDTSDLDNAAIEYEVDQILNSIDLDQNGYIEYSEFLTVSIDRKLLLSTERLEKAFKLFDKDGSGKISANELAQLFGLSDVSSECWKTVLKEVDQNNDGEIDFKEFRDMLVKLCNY

| SMILES | growth inhibition [1] | inhibition [2] | inhibition [3] [%] | growth inhibition [4] | outcome [5] | outcome [6] | outcome [7] | outcome [8] |
| --- | --- | --- | --- | --- | --- | --- | --- | --- |
| C[C@@H](N=C(Nc1ccc(C#N)cc1O)Nc1ccccc1Cl)c1ccc(Br)cc1 | 70% (active) | 33% | 0 | 98% (active) | inactive | inactive | inactive | inactive |
| CC(O)C1CCCCN1C(=O)c1cccc(-c2cccc(-c3nc4ccccc4[nH]3)c2)c1 (stereo not given) | 76% (active) | 20% | -4 | 99% (active) | inactive | inactive | inactive | inactive |
| CCC(=O)NC(c1ccco1)c1cc(Cl)c2cccnc2c1O (stereo not given) | 74% (active) | 58% (active) | -5 | 89% (active) | inactive | inactive | inactive | inactive |
| CCCC(C)N(Cc1ccc(C(C)(C)C)cc1)C(=O)c1cccc(OC)c1 (stereo not given) | 89% (active) | 9% | 1 | 100% (active) | inactive | inactive | inactive | inactive |
| Cc1ccc(Oc2ncccc2C(=O)Nc2cccc3cccnc23)c(C)c1 | 76% (active) | -13% | 0 | 99% (active) | inactive | inactive | inactive | inactive |
| CN(C)c1ccc(-c2nc3ccc(N)cc3[nH]2)cc1 | 97% (active) | 1% | -1 | 102% (active) | inactive | inactive | inactive | inactive |
| CCN(CC)C(=O)c1cccc(/C=C/c2ccc(-c3c(C)[nH]c(C)c(Cl)c3=O)cc2)c1 | 96% (active) | 9% | 6 | 96% (active) | inactive | inactive | inactive | inactive |
| CCNc1cc(C(=O)N[C@@H](Cc2ccccc2)[C@H](O)CNC(C)C)cc(N2CC(c3ccccc3)CCS2(=O)=O)c1 (stereo not given in full) | 99% (active) | 0% | -1 | 98% (active) | inactive | inactive | inactive | inactive |
| Cc1cc2ccccc2c(CON2C(N)=NC(N)=NC2(C)C)c1C | 31% | 65% (active) | -3 | 93% (active) | inactive | inactive | inactive | inactive |
| CCOc1cc(C(=O)NCc2cc(Cl)cc(Cl)c2)ccc1-c1nc2ccc(Cl)cc2[nH]1 | 5% | 1% | -3 | 101% (active) | inactive | inactive | inactive | inactive |
| O=[N+]([O-])c1ccccc1C=NNc1c2c(nc3ccccc13)CCCC2 | 99% (active) | -2% | -3 | 97% (active) | inactive | inactive | inactive | inactive |
| COc1cc(NC(=O)C(c2ccc(Cl)cc2)C(C)C)cc(OC)c1OC (stereo not given) | 100% (active) | 10% | -1 | 101% (active) | inactive | inactive | inactive | inactive |
| N#Cc1ccc(CCNc2nccc(-c3cccc(CN4CCNCC4)c3)n2)cc1 | -3% | 5% | 3 | 83% (active) | inactive | inactive | inactive | inactive |
| Cc1cc(=O)c(-c2ccc(Oc3ccc(Cl)cc3Cl)cc2)c(C)[nH]1 | 73% (active) | -1% | -2 | 93% (active) | inactive | inactive | inactive | inactive |
| NC(=O)c1cccc(Nc2nccc(Nc3ccc(Oc4c(Cl)cccc4Cl)c(Cl)c3)n2)c1 | 17% | 2% | 5 | 93% (active) | inactive | inactive | inactive | inactive |
| COc1ccc2nccc([C@@H](O)CN3CCC(NCc4cc5c(Cl)cccc5[nH]4)CC3)c2c1 | 74% (active) | 40% | 1 | 101% (active) | inactive | inactive | inactive | inactive |
| O=C(Nc1ccc(OC2CCN(Cc3ccccc3)CC2)c(Cl)c1)c1ccco1 | 96% (active) | 8% | 6 | 96% (active) | inactive | inactive | inactive | inactive |
| c1cncc(CN2CCCN(c3ccc4c(c3)CCN(Cc3ccc(-c5ncc[nH]5)cc3)CC4)CC2)c1 | 33% | 7% | 2 | 99% (active) | inactive | inactive | inactive | inactive |
| CC(=O)COc1c(C2CCN(CCCCNC(=O)c3ccc(-c4ccc(C(F)(F)F)cc4)cc3)CC2)ccc2c1CCCC2 | 53% (active) | 100% (active) | -7 | 99% (active) | inactive | inactive | inactive | inactive |
| CC(C)(C)c1ccc(CN2CCC(CNC(=O)c3cc(-c4cccc(C(F)(F)F)c4)cs3)C2)cc1 (stereo not given) | 84% (active) | 80% (active) | 1 | 100% (active) | inactive | inactive | inactive | inactive |

| SMILES | growth inhibition [1] | inhibition [2] | inhibition [3] [%] | growth inhibition [4] | outcome [5] | outcome [6] | outcome [7] | outcome [8] |
| --- | --- | --- | --- | --- | --- | --- | --- | --- |
| O=C(Nc1ccc2c(c1)CCN2C1CCN(Cc2cccc(F)c2F)C1)c1ccco1 (stereo not given) | 90% (active) | -4% | 0 | 87% (active) | inactive | inactive | inactive | inactive |
| Cc1cc(N)nc2ccc(-c3ccc(CN)cc3)cc12 | 93% (active) | 4% | -3 | 100% (active) | inactive | inactive | inactive | inactive |
| Oc1ccc(CCCNc2nc(NCc3cccc4ccccc34)nc(N3CCNCC3)n2)cc1 | 4% | 9% | -1 | 100% (active) | inactive | inactive | inactive | inactive |
| Cn1c(O)c(N=NC(=S)N2CCOCC2)c2ccccc21 | 54% (active) | 57% (active) | 6 | 95% (active) | inactive | inactive | inactive | inactive |
| CCNc1cc(C(=O)N[C@@H](Cc2ccccc2)[C@H](O)CNC23CC4CC(CC(C4)C2)C3)cc(N2CCCCS2(=O)=O)c1 | 99% (active) | 3% | -2 | 98% (active) | inactive | inactive | inactive | inactive |
| O=[N+]([O-])c1cccc(NC(=S)N2CCCN(Cc3ccc(Cl)cc3Cl)CC2)c1 | 50% (active) | 3% | 4 | 94% (active) | inactive | inactive | inactive | inactive |
| CC(=O)N(Cc1nc(-c2cc(C(F)(F)F)cc(C(F)(F)F)c2)cs1)c1c(C)cccc1C | 99% (active) | -2% | 1 | 100% (active) | inactive | inactive | inactive | inactive |
| COc1ccc(CNC2CCN(C)CC2)cc1-c1ccc(S(=O)(=O)NC2CCC2)c(C)c1 | 96% (active) | 24% | 0 | 101% (active) | inactive | inactive | inactive | inactive |
| O=C(Nc1ccc([N+](=O)[O-])cc1O)Nc1ccccc1Oc1ccccc1 | 1% | 45% | -8 | 92% (active) | inactive | inactive | inactive | inactive |
| CCCCCCN1CCC(CNCc2cccc([N+](=O)[O-])c2)CC1 | 15% | 16% | -1 | 95% (active) | inactive | inactive | inactive | inactive |
| N#CC1(CCCNCCc2ccc(O)cc2)CCCc2c(O)cccc21 (stereo not given) | 3% | -2% | -5 | 95% (active) | inactive | inactive | inactive | inactive |
| O=C(Nc1cc(Cl)cc(Cl)c1)c1cc(Cl)c(=O)n(Cc2cccc(Cl)c2)c1 | 62% (active) | 8% | 2 | 100% (active) | inactive | inactive | inactive | inactive |
| CC(C)CNCc1cccc(-c2ccc(CN(CCCN3CCN(C)CC3)C(=O)/C=C/c3ccccc3)cc2)c1 | 90% (active) | 48% | -2 | 92% (active) | inactive | inactive | inactive | inactive |
| CC(C)CCN1CCCN(Cc2ccc(C(=O)Nc3ccc(Cl)cc3)cc2)CC1 | 15% | 46% | 4 | 94% (active) | inactive | inactive | inactive | inactive |
| Cc1cccc2[nH]c(-c3cccc(-c4cccc(NC(=O)c5ccoc5)c4)c3)nc12 | 71% (active) | 19% | -4 | 99% (active) | inactive | inactive | inactive | inactive |
| COc1ccc(Cl)cc1NC(=O)Nc1ccnc2ccccc12 | 44% | 13% | -6 | 101% (active) | inactive | inactive | inactive | inactive |
| COc1ccccc1CCNc1ncnc2c1[nH]c1ccc(F)cc12 | 68% (active) | 49% | 0 | 95% (active) | inactive | inactive | inactive | inactive |
| O=[N+]([O-])c1ccc(NC(=NC2CCCc3ccccc32)Nc2ccccc2Br)c(O)c1 (stereo not given) | 89% (active) | -4% | -3 | 98% (active) | inactive | inactive | inactive | inactive |
| Nc1ncc(-c2ccc(F)cc2)cc1-c1nc2ccc(Cl)cc2[nH]1 | 44% | 45% | 0 | 99% (active) | inactive | inactive | inactive | inactive |
| CN(C)c1ccc(CN2CCC(CNC(=O)c3cc(-c4ccccc4Cl)cs3)C2)cc1 (stereo not given) | 5% | 29% | -3 | 91% (active) | inactive | inactive | inactive | inactive |

From PubChem BioAssay
